# Assay results: PubChem BioAssay AID1240 (Sanford-Burnham Center for Chemical Genomics, 2008)
# In all, about 50,000 compounds went through this assay and about 800 (1.6%) showed an effect of 50% or more. The sample holds strong results, similar compounds and a random draw of the others, so the mix is not that of the screen.
# Molecular target: Bcl-2-like protein 10 (Homo sapiens) (UniProt Q9HD36)
# Test: Phenotype converters, Bcl-B/TR3 peptide binding displacement, primary biochemical FP (AID 1240);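 further: 0% = Bcl-B with tracer peptide and DMSO and 100% = tracer peptide lacking Bcl-B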
# Details: GST-Bcl-B / FITC-TR3 peptide fluorescence polarization; stronger effect = higher value; compound at 3.75 mg/L
# Chain of Bcl-2-like protein 10 (Homo sapiens) (Q9HD36 whole entry, looked up): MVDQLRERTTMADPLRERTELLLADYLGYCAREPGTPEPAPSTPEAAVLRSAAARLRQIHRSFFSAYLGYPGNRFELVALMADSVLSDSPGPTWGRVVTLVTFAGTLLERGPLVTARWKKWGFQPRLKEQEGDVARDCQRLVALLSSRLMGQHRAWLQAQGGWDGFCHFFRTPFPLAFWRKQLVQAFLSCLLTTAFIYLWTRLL
row,SMILES,displacement
1,CC(=O)NC1=NC(=O)/C(=C\c2ccc(C)o2)S1,96%
2,COc1ccc(/C=N/Nc2ncc(Br)cn2)cc1,-11.3%
3,N#C/C(=C\c1ccc(-c2ccc(Cl)cc2)o1)c1ccccc1,130%
4,CN(c1ccccc1)c1ccc(C=C2C(=O)NC(=O)NC2=O)cc1,19.6%
5,CN(C)N1C(=O)c2ccc3c4c(ccc(c24)C1=O)CC3,6.4%
6,COc1ccc(S(=O)(=O)N(CC(=O)Nc2ccc(C)c(C)c2)c2ccc(C)cc2)cc1OC,17.2%
7,O=C1NC(=O)N(c2ccc(Cl)cc2)C(=O)/C1=C\c1ccc(N2CCCC2)cc1,71.4%
8,CN(C)/C=C1\N=C(c2cccc(Br)c2)OC1=O,0.8%
9,COc1ccc(/C=C2\SC(=S)N(CCCC(=O)Nc3c(C)n(C)n(-c4ccccc4)c3=O)C2=O)cc1,120%
10,O=C(N/N=C/c1ccc(Cl)c(Cl)c1)C1CC(=O)N(c2ccccc2)C1 (stereo not given),-9.3%
11,O=C(/C=C/c1cccc(C(F)(F)F)c1)Nc1ccccc1[N+](=O)[O-],7%
12,O=C1ON=C(c2ccccc2)/C1=C/c1ccc(Br)s1,70.8%
13,O=S(=O)(c1ccc2ccccc2c1)N(CC(O)CN1CCOCC1)c1ccccc1 (stereo not given),-0.7%
14,O=C(N/N=C/c1cccs1)c1sc2cc(Cl)ccc2c1Cl,7.2%
15,CN(C)c1ccc(/C=C2\SC(N3CCN(C4=NC(=O)/C(=C\c5ccc(N(C)C)cc5)S4)CC3)=NC2=O)cc1,-12.9%
16,CCOC(=O)C1=C(C)N=c2s/c(=C\c3ccccc3F)c(=O)n2C1c1ccc(OC)c(OC)c1 (stereo not given),6.3%
17,CCc1ccc(/C=C(/C#N)c2nc(-c3ccc(Br)cc3)cs2)cc1,-3.5%
18,Cc1cccc(-c2noc(-c3cccc([N+](=O)[O-])c3C)n2)c1,78.9%
19,COc1cccc2cc(-c3nc(-c4ccc(Cl)c(Cl)c4)cs3)c(=O)oc12,0.1%
20,COc1cccc(/C=C2\SC(=S)N(C3CCCCC3)C2=O)c1O,-3.3%
21,NC(=O)c1c(NC(=O)c2ccco2)sc2c1CCC2,4.5%
22,O=c1oc2c(CN3CCOCC3)c(O)ccc2cc1-c1nc2ccccc2[nH]1,139%
23,CCOC(=O)C1=C(C)N=c2s/c(=C\c3ccc(OC)cc3)c(=O)n2C1c1ccc(Cl)cc1 (stereo not given),18.8%
24,Cc1ccc(N=C2NC(=O)/C(=C\c3ccc(C)o3)S2)cc1,-9.8%
25,CC1=C(C(=O)OC(C)C)C(c2ccccc2)N2C(=O)CCSC2=N1 (stereo not given),61.6%

row,SMILES,displacement
1,O=C(Cn1cc(/C=C2/C(=O)NC(=O)N(c3ccccc3F)C2=O)c2ccccc21)Nc1ccccc1,51.1%
2,COc1ccc(-n2cnc3cc(NS(=O)(=O)c4ccc(C)cc4)ccc32)cc1,-1.2%
3,N#C/C(=C\c1ccco1)c1nc(-c2ccccc2)cs1,58.3%
4,Cc1cccc([N+](=O)[O-])c1N=Cc1ccc(N(C)C)cc1,-4.5%
5,O=C(Nc1ccc(NC(=O)c2ccc([N+](=O)[O-])cc2Cl)cc1Cl)c1ccco1,-2%
6,Cn1c(/C=C/c2ccc3c(c2)OCO3)nc2ccccc2c1=O,1.3%
7,O=C1NC(=Nc2cccnc2)S/C1=C\c1ccc(Br)cc1,12.1%
8,Cc1cc(/C=C2\SC(=S)NC2=O)c(C)n1-c1cccc([N+](=O)[O-])c1,7.1%
9,NC1=NC(=O)/C(=C/c2ccc(-c3ccc([N+](=O)[O-])cc3Br)o2)S1,-5.3%
10,CCOc1cccc(-c2cc(C(=O)N3CCc4ccccc43)c3ccccc3n2)c1,110%
11,COc1ccc(/C=C2\C(=O)NC(=O)N(c3cccc(Br)c3)C2=O)c(C)c1,-5.7%
12,CCOc1ccc(/C=C(/C#N)c2nc(-c3ccc(Br)cc3)cs2)c(OCC)c1,38.9%
13,COc1ccc(-c2ccc(-c3nnc(-c4cccc(C)c4)o3)cc2)cc1,-5.4%
14,COc1ccc(NC(=O)CCN2C(=O)/C(=C/c3ccc(F)cc3)SC2=S)cc1,12.3%
15,COc1cc2c(C)nc3c(cnn3-c3ccccc3)c2cc1OC,-5.8%
16,COc1c(Cl)ccc(Cl)c1C(=O)NCCc1ccccc1,-18.4%
17,O=C(NN1C(=O)/C(=C/c2ccc(O)cc2)SC1=S)c1ccccc1Br,-72.2%
18,O=C(CSc1nc2sc3c(c2c(=O)[nH]1)CCCC3)NCc1ccccn1,-0.6%
19,Cc1cc(Nc2ccccc2)n2c(nc3ccccc32)c1C#N,-2.8%
20,Cc1cc(/C=N/N2C(=O)c3ccccc3C2=O)c(C)n1-c1ccccc1,11.4%
21,O=C(/C=C/c1ccco1)Nc1ccc(-c2nc3ncccc3o2)cc1,-8.2%
22,Clc1ccccc1COc1cccc(/C=N/Nc2nc(N3CCOCC3)nc(N3CCOCC3)n2)c1,2.6%
23,Cc1cc(NC(=O)CCN2C(=O)/C(=C/c3ccccc3)SC2=S)no1,5.3%
24,O=c1c2ccccc2nc(/C=C/c2c[nH]c3ccccc23)n1-c1ccc([N+](=O)[O-])cc1,-62.9%
25,O=C(NCCCNC(=O)c1cccc(F)c1)c1cccc(F)c1,3.2%
